Measured values published in the supplement of paper PMC10849652.
Of roughly 8,800 targets only a part is listed; those with a hit were picked by preference. About 0.5% of all pairs of compound and target were hits. Values without a mark were called inactive.

Legend:
Assay in all cases: log2 fold change, soluble protein after heating vs DMSO (PISA); higher = thermal stabilisation; K562 lysate, 10 uM; active = over 0.2 and 3.5 SD of the protein, either way, in both replicates (recomputed)
alvocidib = compound: CN1CC[C@H](c2c(O)cc(O)c3c(=O)cc(-c4ccccc4Cl)oc23)[C@H](O)C1 [alvocidib]
Procedure, shortened: (§1)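 Pellets of K562 cells were dounce-homogenised in PBS pH 7.4 with 1 mM MgCl2, and the crude extract was held at 1 mg/mL protein for a 30 min treatment with 10 μM compound. Aliquots were heated for 3 min over 48°C-58°C and pooled before NP-40 was added to 0.5% at 4°C. The supernatant from 21,000xg for 90 min was quantified by TMTpro 16plex LC-MS/MS with channel sums equalised. Values are reported from duplicates as log-two fold change in thermal stability relative to solvent controls.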

Tubastatin A = compound: CN1CCc2c(c3ccccc3n2Cc2ccc(C(=O)NO)cc2)C1 [Tubastatin A]
Procedure, shortened: as §1

[1] = compound: CNC(=O)C1=CC=CC=C1NC2=NC(=NC=C2Cl)NC3=C(C=C(C=C3)N4CCOCC4)OC
Procedure, shortened: as §1

defactinib = compound: CNC(=O)c1ccc(Nc2ncc(C(F)(F)F)c(NCc3nccnc3N(C)S(C)(=O)=O)n2)cc1 [defactinib]
Procedure, shortened: as §1

[2] = compound: CNc1nc(-c2ccc3c(N)n[nH]c3c2)cc(N2C[C@@H](C(=O)NC3CCCCC3)CC[C@H]2C)n1
Procedure, shortened: as §1

encorafenib = compound: COC(=O)N[C@@H](C)CNc1nccc(-c2cn(C(C)C)nc2-c2cc(Cl)cc(NS(C)(=O)=O)c2F)n1 [encorafenib]
Procedure, shortened: as §1

[3] = compound: COC(=O)[C@H](CCSC)NC(=O)C1=C(C=C(C=C1)NC[C@H](CS)N)C2=CC=CC=C2
Procedure, shortened: as §1

alisertib = compound: COc1cc(Nc2ncc3c(n2)-c2ccc(Cl)cc2C(c2c(F)cccc2OC)=NC3)ccc1C(=O)O [alisertib]
Procedure, shortened: as §1

[4] = compound: COc1cc2nc(-c3cc(F)ccc3O)nc(N[C@@H]3CNC[C@H]3C(C)(C)O)c2cc1OC
Procedure, shortened: as §1

gefitinib = compound: COc1cc2ncnc(Nc3ccc(F)c(Cl)c3)c2cc1OCCCN1CCOCC1 [gefitinib]
Procedure, shortened: as §1

lapatinib = compound: CS(=O)(=O)CCNCc1ccc(-c2ccc3ncnc(Nc4ccc(OCc5cccc(F)c5)c(Cl)c4)c3c2)o1 [lapatinib]
Procedure, shortened: as §1

pictilisib = compound: CS(=O)(=O)N1CCN(Cc2cc3nc(-c4cccc5[nH]ncc45)nc(N4CCOCC4)c3s2)CC1 [pictilisib]
Procedure, shortened: as §1

crizotinib = compound: C[C@@H](Oc1cc(-c2cnn(C3CCNCC3)c2)cnc1N)c1c(Cl)ccc(F)c1Cl [crizotinib]
Procedure, shortened: as §1

[5] = compound: C[C@H](C1=CC=C(C=C1)C(=O)NC2=C3C=CNC3=NC=C2)N
Procedure, shortened: as §1

duvelisib = compound: C[C@H](Nc1ncnc2nc[nH]c12)c1cc2cccc(Cl)c2c(=O)n1-c1ccccc1 [duvelisib]
Procedure, shortened: as §1

gandotinib = compound: Cc1cc(Nc2cc(CN3CCOCC3)c3nc(C)c(Cc4ccc(Cl)cc4F)n3n2)n[nH]1 [gandotinib]
Procedure, shortened: as §1

tozasertib = compound: Cc1cc(Nc2cc(N3CCN(C)CC3)nc(Sc3ccc(NC(=O)C4CC4)cc3)n2)n[nH]1 [tozasertib]
Procedure, shortened: as §1

doramapimod = compound: Cc1ccc(-n2nc(C(C)(C)C)cc2NC(=O)Nc2ccc(OCCN3CCOCC3)c3ccccc23)cc1 [doramapimod]
Procedure, shortened: as §1

bafetinib = compound: Cc1ccc(NC(=O)c2ccc(CN3CC[C@H](N(C)C)C3)c(C(F)(F)F)c2)cc1Nc1nccc(-c2cncnc2)n1 [bafetinib]
Procedure, shortened: as §1

[6] = compound: Cc1cccc(CC(=O)N2CCc3c2ccc(-c2cn(C)c4ncnc(N)c24)c3F)n1
Procedure, shortened: as §1

Sequence of UniProt Q96TA2 (Q96TA2 whole entry, looked up): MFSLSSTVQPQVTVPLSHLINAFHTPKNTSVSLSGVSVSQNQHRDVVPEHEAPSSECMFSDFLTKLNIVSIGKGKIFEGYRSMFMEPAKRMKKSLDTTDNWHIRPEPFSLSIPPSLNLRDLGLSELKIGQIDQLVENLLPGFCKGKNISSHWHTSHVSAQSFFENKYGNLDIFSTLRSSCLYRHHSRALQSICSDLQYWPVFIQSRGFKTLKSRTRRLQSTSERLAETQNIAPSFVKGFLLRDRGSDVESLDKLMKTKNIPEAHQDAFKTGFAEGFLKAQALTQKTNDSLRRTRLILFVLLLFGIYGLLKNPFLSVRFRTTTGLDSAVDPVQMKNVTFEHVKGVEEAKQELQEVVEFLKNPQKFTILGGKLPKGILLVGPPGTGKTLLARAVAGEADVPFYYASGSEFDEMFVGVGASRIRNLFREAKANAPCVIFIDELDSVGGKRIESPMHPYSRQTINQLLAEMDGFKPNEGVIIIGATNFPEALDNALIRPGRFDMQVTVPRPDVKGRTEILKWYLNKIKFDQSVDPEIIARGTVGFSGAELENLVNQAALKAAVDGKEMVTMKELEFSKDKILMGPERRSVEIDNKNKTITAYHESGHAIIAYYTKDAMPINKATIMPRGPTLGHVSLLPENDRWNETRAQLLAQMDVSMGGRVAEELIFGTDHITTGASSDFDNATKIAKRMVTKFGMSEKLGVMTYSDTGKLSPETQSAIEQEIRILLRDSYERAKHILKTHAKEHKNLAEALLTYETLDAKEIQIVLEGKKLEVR
Sequence of UniProt O15014 (O15014 whole entry, looked up): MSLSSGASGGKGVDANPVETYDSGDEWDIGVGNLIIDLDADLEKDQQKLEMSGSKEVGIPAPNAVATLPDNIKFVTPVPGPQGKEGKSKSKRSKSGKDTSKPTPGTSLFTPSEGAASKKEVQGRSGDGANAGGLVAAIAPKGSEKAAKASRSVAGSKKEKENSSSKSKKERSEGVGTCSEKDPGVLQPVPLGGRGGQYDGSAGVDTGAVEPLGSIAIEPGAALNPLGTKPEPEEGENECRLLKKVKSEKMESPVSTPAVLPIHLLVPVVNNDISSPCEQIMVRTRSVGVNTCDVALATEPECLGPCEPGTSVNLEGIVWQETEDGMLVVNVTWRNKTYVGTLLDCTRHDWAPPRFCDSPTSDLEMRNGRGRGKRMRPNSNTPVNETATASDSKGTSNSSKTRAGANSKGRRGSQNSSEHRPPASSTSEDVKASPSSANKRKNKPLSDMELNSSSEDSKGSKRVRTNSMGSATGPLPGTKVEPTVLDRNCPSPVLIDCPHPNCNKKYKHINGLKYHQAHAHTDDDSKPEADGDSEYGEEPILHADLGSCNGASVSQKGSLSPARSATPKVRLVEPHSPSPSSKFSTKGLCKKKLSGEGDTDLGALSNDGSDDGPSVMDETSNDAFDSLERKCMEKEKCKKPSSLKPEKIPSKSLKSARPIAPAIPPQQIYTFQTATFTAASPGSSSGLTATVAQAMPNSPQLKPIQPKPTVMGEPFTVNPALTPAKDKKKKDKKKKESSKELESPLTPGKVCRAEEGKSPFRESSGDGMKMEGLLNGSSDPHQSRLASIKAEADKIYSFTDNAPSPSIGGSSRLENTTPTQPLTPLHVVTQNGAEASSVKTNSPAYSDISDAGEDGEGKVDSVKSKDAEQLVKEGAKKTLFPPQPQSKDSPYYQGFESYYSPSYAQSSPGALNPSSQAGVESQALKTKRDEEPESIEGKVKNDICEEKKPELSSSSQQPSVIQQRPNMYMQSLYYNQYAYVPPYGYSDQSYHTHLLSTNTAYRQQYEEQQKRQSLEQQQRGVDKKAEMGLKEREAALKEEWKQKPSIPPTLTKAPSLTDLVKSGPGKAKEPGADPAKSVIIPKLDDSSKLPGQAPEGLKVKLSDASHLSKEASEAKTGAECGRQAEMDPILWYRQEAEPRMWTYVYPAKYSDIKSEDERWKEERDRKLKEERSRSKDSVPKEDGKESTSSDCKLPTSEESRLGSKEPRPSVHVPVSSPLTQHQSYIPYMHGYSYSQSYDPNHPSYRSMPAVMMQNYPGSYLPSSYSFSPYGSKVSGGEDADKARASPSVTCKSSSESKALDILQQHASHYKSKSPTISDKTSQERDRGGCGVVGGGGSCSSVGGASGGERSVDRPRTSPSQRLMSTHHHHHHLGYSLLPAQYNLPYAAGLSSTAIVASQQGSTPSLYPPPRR
Sequence of UniProt Q8IX07 (Q8IX07 whole entry, looked up): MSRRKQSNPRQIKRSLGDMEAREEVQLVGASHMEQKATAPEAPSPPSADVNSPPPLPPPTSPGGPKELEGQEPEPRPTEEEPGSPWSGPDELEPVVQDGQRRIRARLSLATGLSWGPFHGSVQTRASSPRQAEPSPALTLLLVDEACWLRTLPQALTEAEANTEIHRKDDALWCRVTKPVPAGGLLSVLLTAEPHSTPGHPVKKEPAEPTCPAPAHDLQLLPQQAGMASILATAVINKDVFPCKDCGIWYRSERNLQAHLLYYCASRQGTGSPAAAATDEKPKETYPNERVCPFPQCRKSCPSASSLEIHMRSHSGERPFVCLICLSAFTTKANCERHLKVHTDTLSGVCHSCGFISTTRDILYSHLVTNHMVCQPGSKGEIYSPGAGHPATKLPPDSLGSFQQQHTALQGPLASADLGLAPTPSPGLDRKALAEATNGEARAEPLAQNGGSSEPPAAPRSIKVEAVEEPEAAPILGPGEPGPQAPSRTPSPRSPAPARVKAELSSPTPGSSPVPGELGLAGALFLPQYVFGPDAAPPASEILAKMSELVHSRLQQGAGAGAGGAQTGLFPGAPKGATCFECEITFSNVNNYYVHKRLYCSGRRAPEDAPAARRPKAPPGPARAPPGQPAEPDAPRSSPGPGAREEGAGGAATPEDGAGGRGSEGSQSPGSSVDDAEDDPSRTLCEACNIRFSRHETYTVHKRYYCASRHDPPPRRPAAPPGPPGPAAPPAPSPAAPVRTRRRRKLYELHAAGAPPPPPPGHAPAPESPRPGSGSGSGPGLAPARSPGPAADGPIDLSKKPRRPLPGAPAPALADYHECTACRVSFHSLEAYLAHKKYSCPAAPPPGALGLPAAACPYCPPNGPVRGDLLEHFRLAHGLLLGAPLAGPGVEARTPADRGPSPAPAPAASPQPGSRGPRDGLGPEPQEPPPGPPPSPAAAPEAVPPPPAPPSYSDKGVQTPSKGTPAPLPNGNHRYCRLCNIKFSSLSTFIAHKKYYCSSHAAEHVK
Sequence of UniProt Q7Z3J2 (Q7Z3J2 whole entry, looked up): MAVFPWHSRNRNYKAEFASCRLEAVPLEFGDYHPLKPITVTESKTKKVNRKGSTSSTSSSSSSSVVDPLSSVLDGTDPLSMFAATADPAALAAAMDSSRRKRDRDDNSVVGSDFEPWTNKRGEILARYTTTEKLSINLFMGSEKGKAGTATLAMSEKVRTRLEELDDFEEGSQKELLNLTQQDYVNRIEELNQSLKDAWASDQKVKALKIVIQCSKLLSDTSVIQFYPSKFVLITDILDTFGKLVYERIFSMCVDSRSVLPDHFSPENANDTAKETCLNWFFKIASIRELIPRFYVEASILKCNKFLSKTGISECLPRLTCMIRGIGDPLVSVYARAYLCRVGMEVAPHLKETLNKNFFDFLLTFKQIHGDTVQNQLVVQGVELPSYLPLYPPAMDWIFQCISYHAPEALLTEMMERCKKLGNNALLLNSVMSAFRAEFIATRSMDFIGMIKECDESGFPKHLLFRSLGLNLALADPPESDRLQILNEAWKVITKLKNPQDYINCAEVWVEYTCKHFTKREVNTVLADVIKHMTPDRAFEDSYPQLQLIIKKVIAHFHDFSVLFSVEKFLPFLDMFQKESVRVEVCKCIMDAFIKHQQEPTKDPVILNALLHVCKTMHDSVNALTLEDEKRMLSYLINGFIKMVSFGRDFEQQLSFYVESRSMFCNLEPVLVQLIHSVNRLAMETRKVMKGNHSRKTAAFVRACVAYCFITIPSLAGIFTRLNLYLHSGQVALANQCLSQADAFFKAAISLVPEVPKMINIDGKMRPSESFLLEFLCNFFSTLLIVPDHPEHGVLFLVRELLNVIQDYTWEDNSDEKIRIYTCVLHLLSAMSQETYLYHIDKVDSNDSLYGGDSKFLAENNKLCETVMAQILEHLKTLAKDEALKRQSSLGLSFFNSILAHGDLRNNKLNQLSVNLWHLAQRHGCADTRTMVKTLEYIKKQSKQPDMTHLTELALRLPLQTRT
Sequence of UniProt P27348 (P27348 whole entry, looked up): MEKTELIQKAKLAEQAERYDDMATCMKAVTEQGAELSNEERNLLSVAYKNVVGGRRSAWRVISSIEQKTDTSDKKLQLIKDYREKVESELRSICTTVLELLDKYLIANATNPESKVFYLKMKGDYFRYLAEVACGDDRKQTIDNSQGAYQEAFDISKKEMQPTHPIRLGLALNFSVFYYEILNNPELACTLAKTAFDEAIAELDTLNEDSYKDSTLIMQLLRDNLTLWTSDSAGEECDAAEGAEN
Sequence of UniProt Q9BQA1 (Q9BQA1 whole entry, looked up): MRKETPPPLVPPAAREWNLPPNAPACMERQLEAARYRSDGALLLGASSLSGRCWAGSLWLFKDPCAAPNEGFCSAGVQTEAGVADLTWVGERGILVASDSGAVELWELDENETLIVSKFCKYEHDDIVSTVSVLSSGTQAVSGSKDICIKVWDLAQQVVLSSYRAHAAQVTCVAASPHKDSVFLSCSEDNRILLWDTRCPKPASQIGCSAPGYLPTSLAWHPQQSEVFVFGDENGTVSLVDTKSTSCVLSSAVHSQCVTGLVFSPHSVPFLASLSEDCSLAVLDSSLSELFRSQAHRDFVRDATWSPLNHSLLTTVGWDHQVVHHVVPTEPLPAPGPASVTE

With VPS13C (UniProt Q709C8) the log2 fold change (alvocidib) was 0.008, the log2 fold change (Tubastatin A) was 0.034 and the log2 fold change [1] was 0.002. It also gave a log2 fold change (defactinib) of 0.014, a log2 fold change [2] of 0.023 and a log2 fold change (encorafenib) of 0.192. For the same target, the log2 fold change [3] was -0.131, the log2 fold change (alisertib) was 0.111 and the log2 fold change [4] was 0.157. For the same target, the log2 fold change (gefitinib) was 0.131, the log2 fold change (lapatinib) was -0.008 and the log2 fold change (pictilisib) was 0.023. The log2 fold change (crizotinib) was 0.003, the log2 fold change [5] was -0.065 and the log2 fold change (duvelisib) was 0.021. The log2 fold change (gandotinib) was -0.055, the log2 fold change (tozasertib) was 0.052 and the log2 fold change (doramapimod) was -0.006. The log2 fold change (bafetinib) was -0.054 and the log2 fold change [6] was 0.213.
In the case of ZNF609 (UniProt O15014), the log2 fold change (alvocidib) is reported as -0.028, the log2 fold change (Tubastatin A) is reported as -0.044 and the log2 fold change [1] is reported as 0.02. It also gave a log2 fold change (defactinib) of -0.026, a log2 fold change [2] of 0.074 and a log2 fold change (encorafenib) of 0.002. It also gave a log2 fold change [3] of 0.013, a log2 fold change (alisertib) of -0.01 and a log2 fold change [4] of 0.018. The log2 fold change (gefitinib) was -0.002, the log2 fold change (lapatinib) was 0.023 and the log2 fold change (pictilisib) was -0.054. It also gave a log2 fold change (crizotinib) of 0.026, a log2 fold change [5] of -0.028 and a log2 fold change (duvelisib) of -0.042. The log2 fold change (gandotinib) was 0.16, the log2 fold change (tozasertib) was 0.024 and the log2 fold change (doramapimod) was -0.064. The log2 fold change (bafetinib) was -0.111 and the log2 fold change [6] was 0.187.
For WDR77 (UniProt Q9BQA1), the log2 fold change (alvocidib) was 0.242 (active), the log2 fold change (Tubastatin A) was 0.004 and the log2 fold change [1] was 0.002. For the same target, the log2 fold change (defactinib) was -0.012, the log2 fold change [2] was 0.012 and the log2 fold change (encorafenib) was 0.055. The log2 fold change [3] was -0.07, the log2 fold change (alisertib) was -0.031 and the log2 fold change [4] was -0.024. The log2 fold change (gefitinib) was -0.003, the log2 fold change (lapatinib) was 0.012 and the log2 fold change (pictilisib) was 0.016. The log2 fold change (crizotinib) was -0.027, the log2 fold change [5] was 0.014 and the log2 fold change (duvelisib) was 0.119. For the same target, the log2 fold change (gandotinib) was -0.037, the log2 fold change (tozasertib) was -0.005 and the log2 fold change (doramapimod) was 0.008. For the same target, the log2 fold change (bafetinib) was -0.024 and the log2 fold change [6] was -0.047.
YWHAQ (UniProt P27348) gave a log2 fold change (alvocidib) of 0.16, a log2 fold change (Tubastatin A) of -0.021 and a log2 fold change [1] of -0.006. The log2 fold change (defactinib) was 0, the log2 fold change [2] was 0.023 and the log2 fold change (encorafenib) was -0.025. For the same target, the log2 fold change [3] was -0.045, the log2 fold change (alisertib) was -0.014 and the log2 fold change [4] was 0.008. The log2 fold change (gefitinib) was -0.06, the log2 fold change (lapatinib) was 0.001 and the log2 fold change (pictilisib) was 0.038. For the same target, the log2 fold change (crizotinib) was 0.07, the log2 fold change [5] was 0.466 (active) and the log2 fold change (duvelisib) was -0.012. The log2 fold change (gandotinib) was -0.089, the log2 fold change (tozasertib) was -0.024 and the log2 fold change (doramapimod) was -0.043. The log2 fold change (bafetinib) was -0.043 and the log2 fold change [6] was -0.095.
VPS35L (UniProt Q7Z3J2) gave a log2 fold change (alvocidib) of 0, a log2 fold change (Tubastatin A) of -0.083 and a log2 fold change [1] of 0.015. For the same target, the log2 fold change (defactinib) was 0.036, the log2 fold change [2] was -0.013 and the log2 fold change (encorafenib) was 0.014. It also gave a log2 fold change [3] of 0.006, a log2 fold change (alisertib) of -0.034 and a log2 fold change [4] of -0.023. The log2 fold change (gefitinib) was -0.076, the log2 fold change (lapatinib) was -0.016 and the log2 fold change (pictilisib) was -0.003. The log2 fold change (crizotinib) was -0.028, the log2 fold change [5] was -0.025 and the log2 fold change (duvelisib) was 0.02. The log2 fold change (gandotinib) was -0.029, the log2 fold change (tozasertib) was 0.026 and the log2 fold change (doramapimod) was 0.02. It also gave a log2 fold change (bafetinib) of -0.052 and a log2 fold change [6] of 0.065.
In the case of YME1L1 (UniProt Q96TA2), the log2 fold change (alvocidib) is reported as 0.018, the log2 fold change (Tubastatin A) is reported as 0.048 and the log2 fold change [1] is reported as 0.011. The log2 fold change (defactinib) was 0.018, the log2 fold change [2] was -0.061 and the log2 fold change (encorafenib) was 0.05. For the same target, the log2 fold change [3] was -0.301 (active), the log2 fold change (alisertib) was -0.016 and the log2 fold change [4] was 0.028. For the same target, the log2 fold change (gefitinib) was 0.042, the log2 fold change (lapatinib) was -0.025 and the log2 fold change (pictilisib) was -0.034. It also gave a log2 fold change (crizotinib) of -0.073, a log2 fold change [5] of 0.01 and a log2 fold change (duvelisib) of -0.017. For the same target, the log2 fold change (gandotinib) was -0.112, the log2 fold change (tozasertib) was 0.048 and the log2 fold change (doramapimod) was -0.023. It also gave a log2 fold change (bafetinib) of -0.024 and a log2 fold change [6] of 0.055.
ZFPM1 (UniProt Q8IX07) was tested, and the log2 fold change (alvocidib) was 0.014, the log2 fold change (Tubastatin A) was 0.024 and the log2 fold change [1] was -0.022. The log2 fold change (defactinib) was 0, the log2 fold change [2] was 0.007 and the log2 fold change (encorafenib) was 0.072. The log2 fold change [3] was -0.009, the log2 fold change (alisertib) was -0.011 and the log2 fold change [4] was 0.018. It also gave a log2 fold change (gefitinib) of -0.006, a log2 fold change (lapatinib) of -0.003 and a log2 fold change (pictilisib) of -0.008. It also gave a log2 fold change (crizotinib) of -0.135, a log2 fold change [5] of 0.009 and a log2 fold change (duvelisib) of 0.001. The log2 fold change (gandotinib) was -0.079, the log2 fold change (tozasertib) was -0.118 and the log2 fold change (doramapimod) was 0.023. For the same target, the log2 fold change (bafetinib) was -0.077 and the log2 fold change [6] was -0.018.
